Data on 32 molecules can be found in PubChem BioAssay (NCATS).

The term viability denotes a read-out of living cells in per cent, often relative to untreated cells.

Structures are written as SMILES. “And” between values parts separate entries of the source, which are not always exact repeats. Equal values may be shown once. Records with an inconclusive call do not appear. A number with no mark means an inactive call. The source made the active and inactive calls. Unless noted, calls come from the whole dose curve; as a rule, active = well fitted curve in the direction sought with a large enough effect; inconclusive = small, poorly fitted or top-dose-only effect, or another doubt; inactive = no such curve, though single readings can be large; an effect the other way counts as inactive or inconclusive.

In experiment [1] the target is Cellular tumor antigen p53 (Homo sapiens) (UniProt P04637). In words: Primary qHTS for small molecule compounds that upregulate eGFP-tagged delta133p53alpha (in N-terminal) cells. (AID 2060322).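 Note: series mostly up to about 56 µM; 0% = DMSO vehicle and 100% = reference activator; nearly all actives have a fitted effect of over 75% in size.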 As to conditions: NCI-H358 eGFP-delta133p53alpha fluorescence, 24 h; activation: stronger effect = higher value. In outline:
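NCI-H358 cells pre-induced 24 h with 10 ng/ml doxycycline to express N-terminal eGFP-delta133p53alpha, then dosed 24 h at 37C without doxycycline; fixed, Hoechst-stained, GFP intensity by laser scanning cytometry, normalized to DMSO (0%) and 57.5 uM 5-azacytidine (100%).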
In general terms: qHTS replaces the single test concentration by a dilution series.

The target of experiment [2] is Aldehyde dehydrogenase, mitochondrial (Homo sapiens) (UniProt P05091). In words: qHTS for Inhibitors of the Aldehyde Dehydrogenase Family (ALDH2) Validation screens (AID 2061302; active = well fitted inhibition curve with a large enough effect; title and protocol of this record describe different tests; note: potency is the fitted concentration of half-maximal effect).
Experiment [3] has the same target. In words: qHTS for Inhibitors of the Aldehyde Dehydrogenase Family (ALDH2) Primary screen (AID 2061308).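 Note: plate controls were vehicle for no effect and reference inhibitor for full effect; nearly all actives have a fitted effect of over 55% in size.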
The target of experiment [4] is Retinaldehyde dehydrogenase 3 (Homo sapiens) (UniProt P47895). Kind of experiment: qHTS for Inhibitors of the Aldehyde Dehydrogenase Family (ALDH1A3) Validation screen (AID 2061312). Note: % is set by controls: 0 for no effect and ±100 for the full control effect; nearly all actives have a fitted effect of over 45% in size.
Experiment [5] has the same target. In words: qHTS for Inhibitors of the Aldehyde Dehydrogenase Family (ALDH1A3) Primary screen (AID 2061315).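 Note: plate controls were DMSO vehicle for no effect and reference inhibitor for full effect.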
The target in experiment [6] is Cellular tumor antigen p53 (Homo sapiens) (UniProt P04637). In words: Primary qHTS for small molecule compounds that upregulate eGFP-tagged delta133p53alpha (in C-terminal) cells. (AID 2060324).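 Note: 0% = DMSO wells and 100% = 57.5 µM 5-azacytidine.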 In outline: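 C-terminal eGFP-tagged delta133p53alpha NCI-H358 line; dox-induced (100 ng/ml, 24 h) then plated without dox; compounds pinned in titration, 24 h 37 °C/5% CO2; PFA fix, Hoechst nuclei; GFP by LSC.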
Chain of Cellular tumor antigen p53 (Homo sapiens) (P04637 whole entry, looked up): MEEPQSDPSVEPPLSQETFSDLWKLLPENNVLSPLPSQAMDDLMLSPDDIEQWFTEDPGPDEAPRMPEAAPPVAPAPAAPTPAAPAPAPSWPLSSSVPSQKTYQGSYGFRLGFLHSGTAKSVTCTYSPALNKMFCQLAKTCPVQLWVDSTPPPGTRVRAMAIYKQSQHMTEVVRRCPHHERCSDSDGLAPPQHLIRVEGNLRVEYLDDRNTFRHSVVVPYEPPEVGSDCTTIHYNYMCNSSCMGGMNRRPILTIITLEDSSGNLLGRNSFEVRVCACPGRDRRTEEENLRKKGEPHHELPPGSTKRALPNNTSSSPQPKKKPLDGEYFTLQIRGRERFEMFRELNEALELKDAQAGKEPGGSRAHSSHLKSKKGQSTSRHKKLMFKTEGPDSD

Experiment [7] has as its target Retinal dehydrogenase 2 (Homo sapiens) (UniProt O94788). In words: qHTS for Inhibitors of the Aldehyde Dehydrogenase Family (ALDH1A2) Confirmation screens (AID 2061314). Note: potency is the fitted concentration of half-maximal effect; nearly all actives have a fitted effect of over 65% in size.
The target of experiment [8] is Aldehyde dehydrogenase 1A1 (Homo sapiens) (UniProt P00352). In words: qHTS for Inhibitors of the Aldehyde Dehydrogenase Family (ALDH1A1) Confirmatory screens (AID 2061316). Note: potency is the fitted concentration of half-maximal effect; nearly all actives have a fitted effect of over 65% in size.
The nature of experiment [9]: qHTS for Inhibitors of the Aldehyde Dehydrogenase Family (ALDH1A2, ALDH1A3, ALDH2, ALDH3A1) (AID 2061307). Note: test system not described further here; potency is the fitted concentration of half-maximal effect; nearly all actives have a fitted effect of over 50% in size.
Experiment [10] is described as follows: BET inhibitor-based combinations targeting novel dependencies in MECOM-rearranged (r) AML: SET-2 cell line (AID 2202231).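 Note: plate controls were DMSO treated cells for no effect and wells without cells for full effect; nearly all actives have a fitted effect of over 35% in size.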 As to conditions: SET-2 AML cells viability, CellTiter-Glo luminescence, 48 h; viability: stronger effect = lower value, series mostly up to about 46 µM. The method in brief:
(§1)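 Viability of cells (500 per well) is scored by luminescent CellTiter-Glo at 48 hr post-dosing. Eleven-point titrations are normalized to DMSO and empty controls and reduced to AUC values.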
In general terms: In ATP-based viability assays light output follows the ATP content of the culture.

Experiment [11] in a line: BET inhibitor-based combinations targeting novel dependencies in MECOM-rearranged (r) AML: OCI-AML3 cell line (AID 2202232). Note: potency is the fitted concentration of half-maximal effect; nearly all actives have a fitted effect of over 35% in size. The settings on record: Potency: OCI-AML3 viability. In outline:
as §1

Experiment [12] is described as follows: BET inhibitor-based combinations targeting novel dependencies in MECOM-rearranged (r) AML: MV-4-11 cell line (AID 2202233). Note: nearly all actives have a fitted effect of over 45% in size. Note: potency is the fitted concentration of half-maximal effect. The method in brief: (§2)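 Using pin-tool transfer, drugs were added in 11 doses to cells (500/well), incubated 48 hr, and assessed with CellTiter-Glo. Z-AUC is a mean-centring transformation applied separately to each screened line.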
Experiment [13] can be described thus: BET inhibitor-based combinations targeting novel dependencies in MECOM-rearranged (r) AML: UCSD-AML1 cell line (AID 2202235). Note: nearly all actives have a fitted effect of over 40% in size. Note: potency is the fitted concentration of half-maximal effect. The method in brief: as §2
Experiment [14] can be described thus: BET inhibitor-based combinations targeting novel dependencies in MECOM-rearranged (r) AML: AML-194 cell line (AID 2202237;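 note: plate controls were vehicle wells for no effect and wells without cells for full effect; nearly all actives have a fitted effect of over 40% in size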). The method in brief:
as §1

A short description of experiment [15]: BET inhibitor-based combinations targeting novel dependencies in MECOM-rearranged (r) AML: HNT-34 cell line (AID 2202234). Note: nearly all actives have a fitted effect of over 35% in size. Note: potency is the fitted concentration of half-maximal effect. The method in brief: as §2

On to `CC(C)(C)c1cc(/C=C(\C#N)C(N)=S)cc(C(C)(C)C)c1O`, for which the activation in experiment [1] was 0.225%. The Potency entry in experiment [2] is “inactive”.

Turning to `COc1cc2c(cc1OC)-c1cc(=Nc3c(C)cc(C)cc3C)n(C)c(=O)n1CC2`, the activation in experiment [1] is -30.7%. Also, the Potency entry in [2] is “inactive”.

Consider `COC(=O)C1=CO[C@@H](O)[C@@H]2C(CO)=CC[C@H]12`, for which, in [1], the activation was 8.04%. For the same molecule, the Potency result in experiment [2], in experiment [3], in experiment [4] and in experiment [5] was “inactive” each time.

In the case of `NS(=O)(=O)c1cccc2c1c([N+](=O)[O-])cc1nc(O)c(O)nc12`, in experiment [1], the activation is -8.06%. In addition, the Potency result in [6] and in experiment [4] was “inactive” throughout. The values for the Potency in experiment [7] and in [8] were 25.2 µM (active) and 12.7 µM (active), respectively.

With `O=c1onc2cnc3ccccc3n12`, the activation in [1] is 14.8%. Moreover, the Potency is 6.31 µM (active) in [2], 31.8 nM (active) in experiment [9] and 4 µM (active) in [8].

With `COc1ccc(NC(=O)/C=C/c2ccc(Cl)cc2)cc1`, in [1], the activation was -18.7%. Besides, the Potency entry in experiment [6] and in experiment [4] was “inactive” each time.

In the case of `CNS(=O)(=O)CCc1ccc2[nH]cc(C3CCN(C)CC3)c2c1`, the activation in experiment [1] was 13.4% [middle of 4 runs]. Further, the Potency result in [2], in [3], in experiment [4] and in experiment [5] was “inactive” throughout.

For `NC(=O)C1=CN(C2OC(COP(=O)(O)OP(=O)(O)OC[C@H]3O[C@@H](n4cnc5c(N)ncnc54)[C@H](OP(=O)(O)O)[C@@H]3O)C(O)C2O)C=CC1` (some centres not stated), the activation in experiment [1] is -2.48%. Further, the Potency entry in experiment [6] and in experiment [4] was “inactive” throughout.

With `CC1=C(/C=C/C(C)=C/C=C/C(C)=C/C(=O)O)C(C)(C)CCC1`, the activation in experiment [1] was 11.9% and -12.6%. Further, the Potency entry in [6], in experiment [13] and in experiment [14] was “inactive” in each case. The viability in experiment [10] is 106%. For the same molecule, the Potency is 7.42 µM (active) in experiment [11] and 590 nM (active) in experiment [12].

For the molecule `O=C1NC(=O)/C(=C/c2ccc3nccnc3c2)S1`, the activation in experiment [1] is 18.2%. For the same molecule, the Potency result in experiment [6], in experiment [12], in experiment [15], in experiment [13] and in experiment [14] was “inactive” in each case. For the same molecule, the viability in [10] is 113%.

On to `CCCCS(=N)(=O)CC[C@H](N)C(=O)O` (some centres not stated), for which the activation in experiment [1] is -3.27%. Moreover, the Potency result in experiment [6] and in experiment [4] was “inactive” each time.

As to `O=C1NC(=O)/C(=C/c2ccc(-c3ccc(F)cc3O)o2)S1`, the activation in [1] was -29.7%. Besides, in experiment [2], the Potency entry is “inactive”.

As to `O=c1cc(-c2ccc(O)cc2)oc2cc(O)cc(O)c12`, the activation in [1] is -19.8% and -40.1%. Moreover, the Potency entry in experiment [2] and in [4] was “inactive” throughout.

For `NCCCCN`, the activation in experiment [1] was 16%. The Potency result in [2] and in [4] was “inactive” each time.

For `N[C@H](C(=O)O)c1cc(O)cc(O)c1`, in experiment [1], the activation is -2.9%. Besides, the Potency entry in [2] and in experiment [4] was “inactive” in each case.

Regarding `CC[C@@H]1Cc2cc(O)ccc2C2=C1c1ccc(O)cc1C[C@H]2CC`, the activation in [1] is -56%. The Potency entry in [2] and in [4] was “inactive” throughout.

For `CCOC(=O)C1=C(C)NC(C)=C(C(=O)OCC)C1c1c(F)c(F)c(F)c(F)c1F`, the activation in experiment [1] is 26.5%. Further, the Potency entry in experiment [2] and in experiment [4] was “inactive” in each case.

On to `COc1cc2ncnc(Nc3cccc(Cl)c3)c2cc1OC`, for which, in experiment [1], the activation is 23.2% and -41%. For the same molecule, the Potency entry in experiment [2], in [3], in [4] and in experiment [5] was “inactive” in each case. The Potency was 13.2 µM (active) in experiment [15] and 18.6 µM (active) in experiment [13].

As to `Cn1c(=O)c(-c2c(Cl)cccc2Cl)cc2cnc(Nc3ccc(N4CCOCC4)cc3)nc21`, the activation in experiment [1] was -42.1%. The Potency entry in [2] and in [4] was “inactive” each time.

With `C[C@]12CCC(=O)C=C1CC[C@@H]1[C@@H]2CC[C@@]2(C)[C@H]1CC[C@]2(O)C(=O)CO`, the activation in [1] is 12.6% and 23.7%. The Potency entry in [2] and in experiment [4] was “inactive” each time.

In the case of `Brc1c(Br)c(Br)c2[nH]cnc2c1Br`, in experiment [1], the activation is -55.8%. Moreover, the Potency entry in [2] and in [4] was “inactive” in each case.

Turning to `COC(=O)C1=C(C)NC(C)=C(C(=O)OC(C)(C)CN(C)CCC(c2ccccc2)c2ccccc2)C1c1cccc([N+](=O)[O-])c1` (configuration not stated), the activation in [1] is 17.5%. For the same molecule, the Potency entry in [2] and in experiment [4] was “inactive” in each case.

For `COCCCC/C(=N\OCCN)c1ccc(C(F)(F)F)cc1`, the activation in experiment [1] is -6.69% and 3.07%. Further, the Potency result in [2] and in [4] was “inactive” in each case.

Regarding `Cc1nc2ccccn2c(=O)c1CCN1CCC(C(=O)c2ccc(F)cc2)CC1`, the activation in experiment [1] was 0.565% and -12%. The Potency entry in experiment [2] and in [4] was “inactive” in each case.

Regarding `CN1[C@@H](CC(=O)c2ccccc2)CCC[C@H]1C[C@H](O)c1ccccc1`, in experiment [1], the activation was 1.49%. The Potency result in experiment [2] and in [4] was “inactive” in each case.

For the molecule `CN(C)CCCN1c2ccccc2Sc2ccc(C(F)(F)F)cc21`, the activation in [1] is 25.1% and 58.3%. The Potency entry in experiment [2] and in experiment [4] was “inactive” in each case.

In the case of `C=C1C(=O)O[C@@H]2[C@H]3O[C@]3(C)CCC=C(C)CC[C@@H]12`, in experiment [1], the activation is -45%. For the same molecule, the Potency result in experiment [2] and in experiment [4] was “inactive” throughout.

For `CC1=C(/C=C/C(C)=C/C=C/C(C)=C/C(=O)Nc2ccc(O)cc2)C(C)(C)CCC1`, the activation in experiment [1] is -39.3%. Also, the Potency result in experiment [2] and in experiment [4] was “inactive” each time.

As to `N#CC(C#N)=C(N)/C(C#N)=C/c1ccc(O)cc1`, in experiment [1], the activation is -15.2%. Also, the Potency result in [2] and in experiment [4] was “inactive” throughout.

As to `NC/C=C\C(=O)O`, the activation in [1] is 28.9%. For the same molecule, the Potency result in [2] and in [4] was “inactive” throughout.

As for `Cc1nc2c(OCc3ccccc3)cccn2c1CC#N`, the activation in experiment [1] is 7.44%. Besides, the Potency entry in [2] and in experiment [4] was “inactive” in each case.

Take `Cc1c(O)cccc1C(=O)N[C@@H](CSc1ccccc1)[C@H](O)CN1C[C@H]2CCCC[C@H]2C[C@H]1C(=O)NC(C)(C)C`: the activation in [1] is -0.838%. The Potency entry in [2] and in experiment [4] was “inactive” throughout.
